A short description of assay [1]: NCI Yeast Anticancer Drug Screen. Data for the rad50 strain (AID 155).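 Note: 0% = growth of vehicle-only cultures of the same strain.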 As to conditions: S. cerevisiae rad50 strain growth inhibition; at 50.0 µM; active compounds read high. A digest of the protocol: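 Yeast carrying a defined DNA repair defect were exposed to test compounds, and growth was compared with vehicle-treated controls to give percent inhibition.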
The nature of assay [2]: NCI Yeast Anticancer Drug Screen. Data for the mec2-1 strain (AID 157). The conditions noted are these: S. cerevisiae mec2-1 strain, at 50.0 µM, active compounds read high. A digest of the protocol: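 mec2-1 yeast strain, carrying an alteration in DNA damage repair or cell cycle control, was exposed to compounds; growth inhibition was measured relative to vehicle-treated controls.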

A short description of assay [3]: NCI Yeast Anticancer Drug Screen. Data for the sgs1 mgt1 strain (AID 161).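 Note: 0% = growth of cultures given vehicle only.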 As to conditions: S. cerevisiae sgs1 mgt1 strain, at 50.0 µM, active compounds read high. Summed up:
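This yeast growth screen uses a strain with defined DNA-repair lesions; compound-treated growth is compared with vehicle-treated growth.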

Assay [4] in a line: NCI Yeast Anticancer Drug Screen. Data for the cln2 rad14 strain (AID 165).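 Note: 0% = growth equal to vehicle treated cultures.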 The conditions noted are these: S. cerevisiae cln2 rad14 strain, at 50.0 µM, active compounds read high. A digest of the protocol: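 Yeast carrying cln2 and rad14 alterations (cell cycle control and DNA damage repair) were exposed to compounds. Growth inhibition was measured against vehicle-treated controls.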

Assay [5] in a line: NCI Yeast Anticancer Drug Screen. Data for the bub3 strain (AID 167). As to conditions: S. cerevisiae bub3 mutant strain, at 50.0 µM, active compounds read high. A digest of the protocol:
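Compounds were applied to a genetically altered yeast strain carrying a cell-cycle control defect. Growth inhibition was scored against vehicle-treated controls.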

Assay [6] is described as follows: NCI Yeast Anticancer Drug Screen. Data for the mlh1 rad18 strain (AID 175). As to conditions: S. cerevisiae mlh1 rad18 strain growth inhibition; at 50.0 µM; active compounds read high. A digest of the protocol: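 Growth inhibition of the yeast strain was measured after compound exposure and expressed relative to vehicle-treated controls. The strain carries defined defects in DNA damage repair.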

Compounds without any hit were thinned out: in the full panel of roughly 79,000, 15% have a hit. Unmarked numbers belong to inactive results. Activity calls are given as the source filed them. Cut-off read from the data, not from the text of the source: active = growth inhibition above about 70%; inactive = the rest.

Drawing on PubChem BioAssay (NCI), this text covers growth inhibition for 37 compounds.

Take `CCC(Cc1ccccc1)OC(=O)c1ccccc1C(=O)O` (configuration not stated): the growth inhibition in assay [1] was -16.2%; in assay [2], -10.8%; in assay [3] it was 8%; in assay [4], -43.3%; in assay [5] it was -6.85%; in assay [6], 1.9%.

As to `CCOC(=O)c1nc2cc(C(F)(F)F)ccc2nc1Nc1ccc(OC)c(OC)c1`, the growth inhibition was -18.1% in assay [1]; -6.15% in assay [2]; -16.9% in assay [3]; -12.4% in assay [4]; -12.8% in assay [5]; -14% in assay [6].

For the compound `CCOC(=O)C(=O)c1cn(C)c(=O)n(C)c1=O`, the growth inhibition was 12.1% in assay [1]; 2.85% in assay [2]; 1.3% in assay [3]; 3.8% in assay [4]; 0.9% in assay [5]; 10.6% in assay [6].

Take `COc1ccccc1NC(=S)N/C=C(\C#N)c1nc2ccccc2s1`: the growth inhibition in assay [1] is -28.4%; in assay [2], 5.95%; in assay [3] it was -8.9%; in assay [4] it was 3.45%; in assay [5], 2.3%; in assay [6], -3%.

On to `Clc1cccc(NNc2cccc(Cl)c2)c1`, for which the growth inhibition was -11.5% in assay [1]; -16.8% in assay [2]; -13.8% in assay [3]; -66.2% in assay [4]; 7.25% in assay [5]; -25.9% in assay [6].

Consider `CN(C)CC1CCCCC1O` (configuration not stated), for which the growth inhibition in assay [1] is -4.75%; in assay [2], -5.85%; in assay [3], -5.3%; in assay [4], 25.1%; in assay [5] it was 1.95%; in assay [6], -7.35%.

In the case of `CN(C)CCCNCc1c[nH]c(=O)[nH]c1=O`, the growth inhibition in assay [1] is -4.75%; in assay [2], 6.55%; in assay [3], -9.9%; in assay [4], -7.4%; in assay [5], -4.85%; in assay [6] it was -25.9%.

`N/N=C(/C(=O)Nc1cccc(Cl)c1)C(C(=O)c1ccc(O)cc1O)C1OC(=O)c2ccccc21` (configuration not stated): the growth inhibition was -17.4% in assay [1]; -14.3% in assay [2]; -8.1% in assay [3]; 0.85% in assay [4]; 6.1% in assay [5]; 20.1% in assay [6].

Regarding `CCSCC(C)C(=O)OC` (configuration not stated), the growth inhibition is -26.6% in assay [1]; -0.4% in assay [2]; -14.3% in assay [3]; 23.6% in assay [4]; 2.85% in assay [5]; -40.3% in assay [6].

For the compound `O=S(O)c1cc(Cl)c(O)c(Cl)c1`, the growth inhibition in assay [1] was -7.1%; in assay [2] it was 1.3%; in assay [3], -7.05%; in assay [4] it was -37.5%; in assay [5], -5.1%; in assay [6] it was -2.75%.

For `O=C1Oc2cc3c(c4cccc1c24)OCN(c1ccc(Cl)cc1)C3`, the growth inhibition in assay [1] is 38.6%; in assay [2], 29.9%; in assay [3] it was 53.1%; in assay [4] it was 33%; in assay [5] it was 33%; in assay [6], 37.5%.

As to `O=C(CCN1CCCC1)c1ccc2ccccc2c1`, the growth inhibition is 32.6% in assay [1]; 49.3% in assay [2]; 65.9% in assay [3]; 43.6% in assay [4]; 59.4% in assay [5]; 21.6% in assay [6].

With `O=C1CCCCCC1`, the growth inhibition in assay [1] was 9.95%; in assay [2], -8.9%; in assay [3], 11.2%; in assay [4] it was -19.2%; in assay [5], -4.45%; in assay [6] it was 3.4%.

On to `Cc1nc(N)nc(N)c1N1CCN(c2ccc(C(=O)NC(C(=O)O)C(=O)O)cc2)CC1`, for which the growth inhibition was -4.8% in assay [1]; -15.6% in assay [2]; -25.8% in assay [3]; 4.55% in assay [4]; -38.2% in assay [5]; -37.8% in assay [6].

Turning to `Cc1ccc2c(c1)C1(c3ccccc3)Oc3ccc(C)cc3C(c3ccccc3)(O2)O1`, the growth inhibition is 12.2% in assay [1]; 5.75% in assay [2]; 10.7% in assay [3]; 25.3% in assay [4]; -4.9% in assay [5]; -7.2% in assay [6].

Take `COC(=O)C1CCC(=O)N1CN(C(C)=O)c1ccccc1` (configuration not stated): the growth inhibition in assay [1] was 10.1%; in assay [2] it was 8.6%; in assay [3], -14.1%; in assay [4] it was 9%; in assay [5], -5.8%; in assay [6], -30.6%.

Turning to `O=C(O)C(CNCc1ccccc1)(c1ccccc1)c1ccccc1`, the growth inhibition in assay [1] is 5.55%; in assay [2] it was -9.25%; in assay [3], 10.3%; in assay [4] it was 4.9%; in assay [5], 1.3%; in assay [6] it was 12.7%.

Take `CCOC(=O)CC1CC2c3cc(OC)c(OC)cc3CCN2CC1CC` (configuration not stated): the growth inhibition in assay [1] was 3.1%; in assay [2], 12.8%; in assay [3] it was -6.7%; in assay [4] it was -5.25%; in assay [5], 1.95%; in assay [6] it was 13.8%.

Take `CNC1=C(Sc2ccc(Cl)cc2)C(=O)c2ccccc2C1=O`: the growth inhibition in assay [1] was -0.4%; in assay [2], 19.4%; in assay [3], 1.45%; in assay [4], 3.25%; in assay [5], 2.75%; in assay [6] it was 0.35%.

For the compound `COC(=O)CC(=O)C[P+](c1ccccc1)(c1ccccc1)c1ccccc1`, the growth inhibition is 6.5% in assay [1]; -19.1% in assay [2]; 14.8% in assay [3]; 18.4% in assay [4]; -18.1% in assay [5]; 5.4% in assay [6].

Take `O=S(=O)(SC(S(=O)(=O)c1ccccc1)S(=O)(=O)c1ccccc1)c1ccccc1`: the growth inhibition was 13.2% in assay [1]; 9.35% in assay [2]; 39.4% in assay [3]; 1% in assay [4]; 72.6% (active) in assay [5]; 39.2% in assay [6].

For `Cc1cc(=O)c(CO)n[nH]1`, the growth inhibition in assay [1] is 8.75%; in assay [2], 15.2%; in assay [3], 3.7%; in assay [4], 6.8%; in assay [5], 3.45%; in assay [6], 19.5%.

On to `O=C1C=C(C2OC(CI)C(O)C2O)C(=O)N1` (configuration not stated), for which the growth inhibition in assay [1] is -0.45%; in assay [2] it was 23.1%; in assay [3], 11.5%; in assay [4], -14.4%; in assay [5] it was 23.2%; in assay [6], -2.05%.

With `C=CC1C(OC2OC(CO)C(O)C(O)C2O)OC=C(C(=O)OC)C1CC1CC(=O)CC(CCc2ccc(O)cc2)O1` (configuration not stated), the growth inhibition in assay [1] is 1.8%; in assay [2], -10.1%; in assay [3], -4.9%; in assay [4] it was 1.45%; in assay [5] it was -13.9%; in assay [6], -76.2%.

`CC(C)C(O)C(=O)C(O)C(C)C` (configuration not stated): the growth inhibition in assay [1] was -13.4%; in assay [2], -8.2%; in assay [3], 4.5%; in assay [4], 15.7%; in assay [5] it was 3.4%; in assay [6], -10.9%.

Turning to `Cc1ccc(-c2nc3ccccc3c(=O)n2/N=C/c2ccc(Cl)cc2Cl)cc1`, the growth inhibition in assay [1] was 9.05%; in assay [2], 3.85%; in assay [3] it was 7.65%; in assay [4] it was 11.1%; in assay [5], 7.35%; in assay [6], 21.4%.

For the compound `C/C=C(\C)C(=O)OC1C2C(C)=CC(=O)C(O)C2(C)C2C3(O)OCC24C1OC(=O)C(OC(C)=O)C4C(C)C3O` (configuration not stated), the growth inhibition was 91.9% (active) in assay [1]; 93.3% (active) in assay [2]; 92.8% (active) in assay [3]; 91.8% (active) in assay [4]; 91.7% (active) in assay [5]; 91.6% (active) in assay [6].

`Cc1cccn(C(=O)c2ccccc2)c1=N`: the growth inhibition was -8.2% in assay [1]; 4.1% in assay [2]; 1.35% in assay [3]; -41.7% in assay [4]; -16.9% in assay [5]; 29.3% in assay [6].

In the case of `CCCCCCOC(=O)CCBr`, the growth inhibition was 5% in assay [1]; 2.35% in assay [2]; -3.15% in assay [3]; -4.55% in assay [4]; 4.55% in assay [5]; 1.4% in assay [6].

In the case of `COc1ccc(COC(=O)Nc2ccc([N+](=O)[O-])cc2)cc1`, the growth inhibition in assay [1] is -38.2%; in assay [2] it was -3.6%; in assay [3], -28.1%; in assay [4], -5.3%; in assay [5], -18.5%; in assay [6], -12.2%.

In the case of `Cc1cccc2c1-c1c(C)cccc1C(Cl)S(=O)(=O)C2` (configuration not stated), the growth inhibition is 1.25% in assay [1]; -4.6% in assay [2]; -9.05% in assay [3]; 4.55% in assay [4]; 6.85% in assay [5]; -1.65% in assay [6].

Take `c1cc[n+]2cc3c(ccc4cc5cccc[n+]5cc43)cc2c1`: the growth inhibition in assay [1] was 17.4%; in assay [2] it was 11.1%; in assay [3], 31.4%; in assay [4], 58%; in assay [5] it was -2.3%; in assay [6] it was 11.6%.

Consider `CCCCN(CCCC)CC(O)c1cc2ccc(Cl)cc2nc1-c1ccc(Cl)cc1` (configuration not stated), for which the growth inhibition in assay [1] is 65.2%; in assay [2], 41.7%; in assay [3], 85.5% (active); in assay [4] it was 8.35%; in assay [5] it was -6.15%; in assay [6], 78.8% (active).

Turning to `C[N+]1(C)N=C([O-])N(c2ccccc2F)C1=O`, the growth inhibition in assay [1] is 7.15%; in assay [2], -7.35%; in assay [3], 2.7%; in assay [4], -17.1%; in assay [5], -2.15%; in assay [6], -0.7%.

In the case of `CCOC(OCC)C(Cl)(Cl)CCl`, the growth inhibition is 6.25% in assay [1]; 4.45% in assay [2]; -3.8% in assay [3]; -25.4% in assay [4]; -0.6% in assay [5]; -6.35% in assay [6].

For `CC(=O)NC(C)C#N` (configuration not stated), the growth inhibition in assay [1] was -15.4%; in assay [2], -14.1%; in assay [3] it was -0.2%; in assay [4], -4%; in assay [5], -8.7%; in assay [6], 5.55%.

Turning to `Cc1cccc(-c2nnc(-c3cccc4ccccc34)o2)c1`, the growth inhibition is 8.8% in assay [1]; -28.8% in assay [2]; 43.8% in assay [3]; 14.3% in assay [4]; 26.5% in assay [5]; 13.4% in assay [6].
